Bioassay records from PubChem.
Rows were chosen to be rich in hits. Some 14% of all compounds tested hit in one or more screens of this group.
FBPA Giardia inh – inhibitors of Giardia lamblia fructose-1,6-bisphosphate aldolase; A8B2U2; purified Giardia FBPA; Potency, µM (series often up to 59.6 µM), actives largely listed as inhibitors; 290,000 tested, 0.71% active; note: nearly all actives have a fitted effect of over 55% in size
Target sequence (A8B2U2 whole entry, looked up): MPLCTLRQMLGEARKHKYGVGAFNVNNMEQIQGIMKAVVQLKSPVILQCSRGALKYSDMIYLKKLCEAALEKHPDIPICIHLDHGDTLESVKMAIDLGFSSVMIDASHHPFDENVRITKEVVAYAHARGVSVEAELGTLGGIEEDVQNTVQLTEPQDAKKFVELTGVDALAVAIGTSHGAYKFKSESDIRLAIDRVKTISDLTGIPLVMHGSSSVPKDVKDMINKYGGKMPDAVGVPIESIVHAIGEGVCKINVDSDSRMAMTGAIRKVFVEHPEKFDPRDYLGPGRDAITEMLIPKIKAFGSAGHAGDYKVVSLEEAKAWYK
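Giardia FBPA (40 nM reagent) was preincubated 10 min at RT with compound (up to 57.5 uM final), then substrate plus GAPDH/TPI/NAD/arsenate coupling system with diaphorase/resazurin was added; resorufin fluorescence (525/598 nm) was read after 20 min.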
NS1 inh – influenza NS1 inhibition. Potency, µM (titrated, usually from 46.1 µM). 270,000 tested, 0.4% active. AID 2326; calls by dose curve; note: actives are rising curves; nearly all actives have a fitted effect of over 50% in size
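S. cerevisiae expressing influenza A NS1, grown in glucose, washed, then diluted 1:100 into pH 6.0 -URA galactose medium with 23 nl compound. Growth recovery read as OD600; NS1-free strain serves as control.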
Shiga toxin inh – Shiga toxin inhibition; 290,000 tested, 9.2% active; inhibition, % at 38.7 µM; Vero cells, Shiga toxin protein synthesis inhibition reporter; in the data active = inhibition mostly above about 28%, no sharp cut-off; inactive = mostly below about 43%
LmPK inh – blocks Leishmania mexicana pyruvate kinase activity | Q27686 | purified LmPK, Kinase-Glo ATP luminescence, 1 h | Potency, µM (highest dose often 57.5 µM), most hits filed as inhibitors | 290,000 tested, 0.37% active | AID 1721
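0.1 nM LmPK, 0.5 mM PEP, 0.1 mM ADP; 50 mM imidazole pH 7.2, 7 mM MgCl2, 50 mM KCl; 1 h RT. Kinase-Glo luminescence readout, normalized to no-enzyme (full inhibition) and uninhibited wells.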
CHX counter – counter-screen for Shiga toxin inhibitors: cycloheximide protein synthesis inhibition; cell reporter, cycloheximide protein synthesis inhibition counterscreen; max response, %; 300,000 tested, 12% active; AID 2314; in the data active = max response mostly above about 13%, no sharp cut-off; inactive = mostly below about 14%; note: read at 38.3 µM for the half of the compounds with a filed dose
Hits are given with their value; . = inactive; ? = inconclusive; / = not tested or not shown; + = active, no number; ! = not confirmed by another sample; [ ] = remark or other dose. Unless noted, calls come from the whole dose curve; as a rule, active = well fitted curve in the direction sought with a large enough effect; inconclusive = small, poorly fitted or top-dose-only effect, or another doubt; inactive = no such curve, though single readings can be large; an effect the other way counts as inactive or inconclusive.

SMILES	FBPA Giardia inh	NS1 inh	Shiga toxin inh	LmPK inh	CHX counter
CC1(C)Oc2cc3c(cc2O1)OC(C)(C)O3	.[12.9 µM]	/	/	/	/
c1cn2cc(CSC3CCCCC3)nc2s1	.	.	95	.	42
Cc1ccc(-c2ccc(CO)o2)cc1N	.	/	55	.	25
c1ccc(-c2noc(-c3ccncc3)n2)nc1	.	.	.	13µM	34
O=C(N/N=C/c1ccccn1)c1cc(-c2ccc(Br)s2)[nH]n1	.	.	.	.	.
CC(C)(C)OC(=O)N1Cc2ccccc2C[C@H]1C(=O)N1CCC[C@H]1C(=O)O	.	.	.	.	.
CCOCCN1CCN(c2c3c(nc4cc(-c5ccc(F)cc5)nn24)CCC3)CC1	.	.	.	.	.
CCCC(=O)Nc1sc(C(=O)Nc2cccc(N)c2)c(C)c1C(=O)OC	.	.	59	.	51
O=[N+]([O-])c1ccc(N/N=C\c2cccnc2)nc1	.	.	.	.	.
Cc1ccc(NC(=O)CCCC(=O)O)c(Br)c1	.	.	.	.	.
Cc1ccc(N(CC(=O)NC(C)C)C(=O)CCC(=O)Nc2nccs2)cc1C	.	.	.	.	.
O=C1CCC/C1=C/Nc1cccc(F)c1	.	.	53	.	16
C/C(CC(=O)Nc1cc(C)ccn1)=N\NC(=O)c1ccncc1	.	.	.	.	8.6
N#Cc1ccc(N2Cc3ccccc3C2=NC(=O)c2cccs2)cc1	.	.	+	.	38
Cc1nc(NCCOc2ccccc2)sc1C(=O)Nc1ccccc1	.	.	92	.	59
COc1ccc(NC2CCCN(C(=O)CN3CCOC3=O)C2)cc1 (stereo not drawn)	/	.	62.0	.	37.9
CCOC(=O)c1[nH]c(C)c(C(=O)Nc2ccc(F)cc2)c1C	.	.	.	.	.
O=C(CCCCC(=O)NCc1cccs1)NCc1cccs1	.	.	.	.	.
S=C(Nc1ccc(Br)cc1)N1CCN(C2CCCCC2)CC1	.	.	.	.	.
CCOC(=O)NCc1ccc2[nH]c(C)cc2c1	.	.	23.8	.	18.0
O=C(/C=C\c1ccccc1)Nc1ccc(NC(=O)c2ccco2)cc1	.	/	.	.	.
Cc1ccc(-n2c(SCC(=O)Nc3ccc(Cl)cc3)nc(O)cc2=O)cc1	.	.	.	.	.
COc1ccc(C(=O)N2CCN(CCCc3ccccc3)CC2)cc1OC	?	.	.	.	.
Cn1c(SCC(=O)c2ccccc2)nnc1C1COc2ccccc2O1 (stereo not drawn)	.	.	.	.	42
Nc1ncc(O)c(N)n1	?	/	.	/	.
SMILES	FBPA Giardia inh	NS1 inh	Shiga toxin inh	LmPK inh	CHX counter
CCOc1ccc(-c2nnc(-c3cccs3)o2)cc1OCC	.	.	58	.	24
CC(=O)Nc1nc2ccc(Br)cc2s1	.	.	.	.	21
Cc1ccc(-c2nc3ccccc3nc2NN)cc1	.	.	52.8	?	40.6
CCc1cc(C(=O)Cc2nc3ccccc3s2)c(O)cc1OCC(=O)O	.	?	.	.	.
O=C(COCc1cc(-c2ccc3c(c2)OCO3)on1)Nc1cccnc1Cl	/	.	.	.	25
COC(=O)N1CCC[C@@]2(CCN(C(=O)Nc3cccc(C#N)c3)C2)C1	.	/	/	/	/
COc1ccc(-c2noc(C3CCCN(C(=O)c4ccccc4OC)C3)n2)cc1OC (stereo not drawn)	.	.	.	.	23
CC(=O)c1cccc(N2Cc3ccccc3C2=NC(=O)CCl)c1	.	.	.	.	25
O=C(CCC(=O)c1cccs1)Nc1nnc(C2CC2)s1	.	.	.	.	17
Clc1ccc(-c2noc(CN3CCCCC3)n2)cc1	/	.	/	/	/
CCC(=O)Nc1cc(C(=O)OCC(=O)c2ccc(Cl)cc2Cl)ccc1C	/	.	.	.	.
COc1ccc(CNC(=O)C2CCN(C(=O)[C@@H]3Cc4ccccc4CN3)CC2)cc1	.	.	.	.	.
CCSc1nc(NCCN(C)C)c2c3c(sc2n1)COC(C)(CC)C3 (stereo not drawn)	.	.	.	.	29.7
CCC(C)N=Cc1c(NCc2ccco2)nc2c(C)cccn2c1=O (stereo not drawn)	.	.	.	.	.
COc1ccc(-c2nc3c(c4c2C[C@H](c2ccccc2)OC4)CN(S(=O)(=O)c2ccc4c(c2)OCCN4C)CC3)c(C)c1	.[12.9 µM]	/	/	.[11.5 µM]	/
N#Cc1ccc(CN2CC3(CCN(C(=O)c4ccncc4)CC3)C2)cc1	.	/	/	/	/
CC1(C)C2CC=C(/C=N/NC(=O)c3ccc(O)cc3)C1C2 (stereo not drawn)	.	.	.	.	15
Cc1ccccc1C(=O)N1CCc2ccccc2C1	.	.	.	.	19
COc1cccc2sc(N3CCN(c4nc5ccccc5s4)CC3)nc12	.	.	.	.	.
Cc1ccc(NC(=O)[C@H](NC(=O)[C@@H]2Cc3ccccc3CN2)c2ccccc2)cc1	/	.	45	.	25
C/C(=N\NC(=O)C1CC1)c1ccc(Cl)c(Cl)c1	.	.	.	.	.
CC1(C)N=C(N)N=C(N)N1c1cccc(OCc2cccc(N)c2)c1	/	.	/	/	/
O=S(=O)(O)c1ccc2cc(N=Nc3cc(S(=O)(=O)O)c4cccnc4c3O)ccc2c1	/	.	/	/	/
Cc1ccc(Nc2nc3ccccc3s2)cc1	.	.	72	.	29
CN(CCC#N)C(=O)COC(=O)c1cc(Cl)cc(Cl)c1N	.	/	.	.	.
SMILES	FBPA Giardia inh	NS1 inh	Shiga toxin inh	LmPK inh	CHX counter
O=C(NCc1ccc(F)cc1)c1noc2c1CCCCC2	.	.	.	.	20.8
CSc1ccccc1OCc1cc(C(=O)N(C)C(C)c2ccccn2)no1 (stereo not drawn)	/	.	.	.	.
Cc1ccc(NC(=O)CN2CCCC2)cc1Br	?	.	.	.	.
COc1ccc(NC(=O)c2oc3ccccc3c2NC(=O)c2ccco2)cc1	.	.	35	.	47
CCOC(=O)c1sc(NC(=O)c2ccc(OC)cc2)nc1C	.	.	.	.	.
CC1CC(C)CN(CC(=O)Nc2ccc3c(c2)OCCO3)C1 (stereo not drawn)	.	.	74	.	48
CC1CC(C)CN(C(=O)COC(=O)c2cc3ccccc3cc2O)C1 (stereo not drawn)	.	.	.	.	.
COc1cccc(COC(=O)Nc2ccccc2F)c1	.	.	117	.	29
Cc1ccc(C2NC(=O)NC3=C2CCc2ccccc23)cc1 (stereo not drawn)	.	.	71	.	57
COc1ccccc1-c1ccc(C(=O)O)o1	.	.	.	.	22!
COc1cc(N/C(N)=N/c2nc(C)cc(C)n2)cc(OC)c1	.	.	.	.	.
COc1ccc(C(=O)O/N=C(\N)c2ccncc2)cc1OC	.	.	.	.	14.6
COc1ccccc1NC(=O)NCc1ccc2c(c1)OCO2	.	.	.	.	11
O=C(NCCCN1CCOCC1)c1ccc2c(c1)N(Cc1ccc(F)cc1)CCS2	/	.	.	.	.
Cn1c(-c2ccc(C=O)s2)nc2ccccc21	.	.	.	?	23
O=C(/C=C/c1ccc(F)cc1)NC(=S)N1CCN(c2ccccn2)CC1	.	.	98	.	43
